# Source: PubChem BioAssay (NCI)
# Compounds without any hit were thinned out: in the full panel of roughly 83,000, 20% have a hit.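 Single-concentration screen, 48 h exposure, 96-well plates. Endpoint: percent growth. Below 10 = active.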 A number with no mark means an inactive call. Calls of active or inactive are those of the source.
# Tests used:
# Test in all cases: NCI-60 one-dose screen, 48 h (100 = growth as untreated, 0 = no growth, -100 = all killed)
# Details in all cases: 10 µM unless noted
# NCI-H23 lung = tested on: NCI-H23 lung
# NCI-H226 lung = tested on: NCI-H226 lung
# NCI-H322M lung = tested on: NCI-H322M lung
# HOP-62 NSCLC = tested on: HOP-62 NSCLC
# NCI-H460 lung = tested on: NCI-H460 lung
# HOP-92 NSCLC = tested on: HOP-92 NSCLC
# NCI-H522 lung = tested on: NCI-H522 lung
# A549/ATCC NSCLC = tested on: A549/ATCC NSCLC
# 786-0 renal = tested on: 786-0 renal
# DU-145 prostate = tested on: DU-145 prostate
# K-562 leukemia = tested on: K-562 leukemia
# MALME-3M melanoma = tested on: MALME-3M melanoma
# MDA-MB-231 breast = tested on: MDA-MB-231 breast
# RXF 393 renal = tested on: RXF 393 renal
# SF-268 CNS = tested on: SF-268 CNS
# SF-295 CNS = tested on: SF-295 CNS
# SF-539 CNS = tested on: SF-539 CNS
# UACC-257 melanoma = tested on: UACC-257 melanoma
# M14 melanoma = tested on: M14 melanoma
# COLO 205 colon = tested on: COLO 205 colon
SMILES,growth (NCI-H23 lung),growth (NCI-H226 lung),growth (NCI-H322M lung),growth (HOP-62 NSCLC),growth (NCI-H460 lung),growth (HOP-92 NSCLC),growth (NCI-H522 lung),growth (A549/ATCC NSCLC),growth (786-0 renal),growth (DU-145 prostate),growth (K-562 leukemia),growth (MALME-3M melanoma),growth (MDA-MB-231 breast),growth (RXF 393 renal),growth (SF-268 CNS),growth (SF-295 CNS),growth (SF-539 CNS),growth (UACC-257 melanoma),growth (M14 melanoma),growth (COLO 205 colon)
CC(=O)ON=C1C=CC(=C(C#N)c2ccccc2)C=C1,91.7%,66.8%,94.8%,55.1%,4.7% (active),33.1%,-24.2% (active),32.2%,15.4%,1.67% (active),28.1%,83.3%,13.9%,35.5%,14.1%,39.8%,24.5%,30.5%,22.2%,–
Cc1ccnc(NC(c2ccccc2)c2ccc3cccnc3c2O)c1 (stereo not given),47.8%,57.8%,38.4%,54.1%,5.96% (active),67.8%,7.12% (active),39%,34.1%,47.8%,21.4%,62.4%,48.5%,66.9%,34.7%,26%,24.7%,41.7%,36.8%,–
CC(C)c1ccc2nc3ccc(C(=O)NCCN4CCN(c5ccccc5)CC4)cn3c(=O)c2c1,50.5%,38.4%,86.8%,90.9%,65.2%,58.1%,67.4%,57.3%,34.4%,80%,45.1%,48.3%,59.3%,3.14% (active),72.9%,23.1%,40.8%,60.2%,63.8%,–
COc1ccccc1/C=C\C(=O)c1ccccc1,79.8%,85.8%,95%,85.9%,59.5%,16.3%,39.2%,96.4%,81.9%,94.7%,13%,78.9%,84.8%,85.5%,96.1%,94.2%,92.4%,82.2%,78.5%,111%
C1=C(c2ccccc2)C(c2ccc(OCCN3CCCCC3)cc2)Oc2ccccc21 (stereo not given),58.4%,74.4%,77.4%,60.5%,-20.2% (active),59.3%,24.7%,59.2%,55.6%,77.1%,10.8%,2.37% (active),48.4%,20.4%,62.2%,52.7%,71.8%,-40.6% (active),-58% (active),–
NC(=S)N/N=C\c1nccc2c(C(F)(F)C(F)(F)C(F)(F)F)cccc12,9.5% (active),-27.3% (active),-1.69% (active),-7.59% (active),-25.9% (active),-2.33% (active),-20.7% (active),-20.8% (active),-48.3% (active),1.56% (active),4.7% (active),-3.69% (active),36.9%,-11.7% (active),13%,7.4% (active),-10.3% (active),-18.2% (active),-19.2% (active),–
CCOc1ccc(-c2nc3ccc(-c4nc5ccc(N6CCN(C)CC6)cc5[nH]4)cc3[nH]2)cc1,-71.7% (active),-85.5% (active),-84.7% (active),-87.5% (active),-90.7% (active),-56.3% (active),-65.5% (active),-80.7% (active),-90.6% (active),-100% (active),24.9%,-87.8% (active),-84.2% (active),-86.2% (active),-83.9% (active),-81.9% (active),-97.9% (active),-64.8% (active),-85.1% (active),-96.5% (active)
